Compound activity (PubChem)
The list is not random: actives were taken first. Their share in the collection is about 17%.
DT40 TDP1 CPT = growth inhibition of DT40 Tdp1-/-;hTDP1 cells with camptothecin (screen for TDP1 inhibitors); chicken DT40 Tdp1-/-;hTDP1 cells + 20 nM CPT, ATP luminescence, 48 h; 420,000 tested, 12% active; Potency, µM (highest dose often 46.2 µM), actives largely listed as inhibitors; note: nearly all actives have a fitted effect of over 55% in size
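Chicken DT40 Tdp1-/- cells complemented with human TDP1, 400 cells/well, exposed to compounds plus 20 nM camptothecin for at least 48 h at 37 C; viability read as ATP content by CellTiter-Glo luminescence.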
TGFb inhibitor = inhibitors of TGF-b signaling; HepG2 CAGA-GFP TGF-b/SMAD3 reporter, GFP fluorescence, 18 h; TGF-beta stimulated, 500 pg/mL final; Potency, µM (doses to about 46.1 µM), most hits filed as inhibitors; 410,000 tested, 1.2% active; AID 588855; note: nearly all actives have a fitted effect of over 65% in size
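Inhibition of TGF-beta-driven CAGA-GFP reporter expression in HEPG2 cells is measured by cellular GFP fluorescence after 18 h stimulation with 500 pg/mL recombinant TGF-beta in 1% FBS medium at 37 degrees C.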
HT1080 IDH1KD tx = HT-1080 IDH1 knockdown cell toxicity (counter line) | 360,000 tested, 2% active | HT-1080 IDH1 knockdown viability, ATP luminescence, 48 h | Potency, µM (titrated, usually from 46.1 µM), most hits filed as cytotoxic
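In this qHTS, HT-1080 cells depleted of IDH1 are exposed for 48 h at 37 °C to compound titrations. Toxicity is scored from CellTiter-Glo luminescence, with DMSO as full viability and medium alone as none.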
TDP1 cell noCPT = qHTS for Inhibitors of human tyrosyl-DNA phosphodiesterase 1 (TDP1): qHTS in cells in absence of CPT; DT40 Tdp1-/- hTDP1 cells, no CPT, ATP luminescence, 48 h; Potency, µM (highest dose often 46.2 µM), usual class: inhibitors; 420,000 tested, 15% active; AID 686978, 2013; note: nearly all actives have a fitted effect of over 55% in size
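Camptothecin absent (DMSO only). Human TDP1-complemented DT40 knockout cells, 400 cells/well, 37 °C for minimum 48 hr; ATP measured via CellTiter-Glo, 30 min dark incubation, luminescence.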
HepG2 viability = HepG2 cytotoxicity, counter-screen for TGF-b inhibitors | AID 588856 | Potency, µM (highest dose often 46.1 µM), hits mostly cytotoxic | 410,000 tested, 0.76% active | HepG2 CAGA-GFP viability, ATP luminescence, 18 h
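HepG2 CAGA-GFP cells (1000/well, DMEM with 1% FBS) received compound, then TGF-beta at 500 pg/mL final, and were incubated 18 hours at 37 degrees C. Viability was read by CellTiter-Glo luminescence. Media-only wells were set as complete cell-killing and DMSO as no toxicity.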
HT1080NT lethal = kills 2HG-producing HT-1080-NT fibrosarcoma cells. HT-1080-NT fibrosarcoma viability, CellTiter-Glo ATP luminescence, 48 h. Potency, µM (highest dose often 46.1 µM), actives largely listed as cytotoxic. 360,000 tested, 1.6% active. AID 686970;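 note: NT is the 2HG producing partner of a matched IDH1 knockdown line; nearly all actives have a fitted effect of over 55% in size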
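A 48-hour cytotoxicity screen used HT-1080-NT cells plated 2 hours before compound delivery. ATP-based CellTiter-Glo luminescence measured viability, normalized to DMSO and no-cell controls.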
Of the large screens only hits and unclear results are named; the others gave an inactive call. Calls come from the whole dose curve; as a rule, active = well fitted curve in the direction sought with a large enough effect; inconclusive = small, poorly fitted or top-dose-only effect, or another doubt; inactive = no such curve, though single readings can be large; an effect the other way counts as inactive or inconclusive.

Cc1ccc(-n2nc3c(c2NC(=O)C(C)C)CS(=O)(=O)C3)c(C)c1	none
Cc1cc(Cl)c(OCCCNC2CCCC2)c(Br)c1	DT40 TDP1 CPT inconclusive, TGFb inhibitor inconclusive, HT1080 IDH1KD tx 21µM, TDP1 cell noCPT inconclusive, HT1080NT lethal inconclusive
CC(C)(C)NS(=O)(=O)c1ccc(NC(=O)C2CC(=O)N(CCc3ccc(F)cc3)C2)cc1 (stereo not drawn)	none
COc1ccccc1NC(=O)Cn1c(=O)n(Cc2ccco2)c(=O)c2oc3ccccc3c21	DT40 TDP1 CPT inconclusive, TDP1 cell noCPT 14.6µM (no result: HT1080 IDH1KD tx, HT1080NT lethal)
CCOc1ccccc1NC(=O)Cn1c(=O)n(-c2ccccc2)c(=O)c2oc3ccccc3c21	DT40 TDP1 CPT inconclusive, TDP1 cell noCPT inconclusive
COc1ccc2c(C)cc(=O)oc2c1	none
O=C(NCCCN1CCOCC1)c1cc2nc(-c3ccco3)cc(C(F)(F)F)n2n1	none
CCCN1CCN(C(=O)c2oc3ccccc3c2NC(=O)COc2ccc(OC)cc2)CC1	DT40 TDP1 CPT inconclusive, TDP1 cell noCPT inconclusive
CCOC(=O)C1CCN(C(=O)CC(C)c2ccccc2)CC1 (stereo not drawn)	DT40 TDP1 CPT 18µM, TDP1 cell noCPT inconclusive
CCOc1ccc(CNC(=O)C(C)n2ccc3cc(S(=O)(=O)N4CCCC4)ccc32)cc1 (stereo not drawn)	DT40 TDP1 CPT inconclusive, TGFb inhibitor inconclusive, TDP1 cell noCPT 20.6µM, HT1080NT lethal inconclusive
COc1ccc(C2C(C#N)=C(N)Oc3cccc(O)c32)cc1 (stereo not drawn)	none
CCCCn1c(-c2ccc(OC(F)F)cc2)nc2c1c(=O)[nH]c(=O)n2CC(C)C	DT40 TDP1 CPT 21µM, TDP1 cell noCPT 23µM
CCCCOC(=O)c1ccc(NC(=O)CSC2=Nc3ccccc3C3CC=NN23)cc1 (stereo not drawn)	DT40 TDP1 CPT 23µM, TDP1 cell noCPT inconclusive
O=C(O)c1cccc(NC(=O)c2cccc(S(=O)(=O)N3CCc4ccccc43)c2)c1	none
Nc1nc(CCl)nc(Nc2ccc3ccccc3c2)n1	DT40 TDP1 CPT 12µM, TGFb inhibitor inconclusive, HT1080 IDH1KD tx 8.2µM, TDP1 cell noCPT 15µM, HT1080NT lethal 2.1µM
CCOc1ccc(-c2nc(C#N)c(NCCCOC)o2)cc1	DT40 TDP1 CPT 8.2µM, TDP1 cell noCPT 6.5µM (no result: HT1080 IDH1KD tx, HT1080NT lethal)
O=C(N/N=C/c1ccc(O)c([N+](=O)[O-])c1)C(O)(c1ccccc1)c1ccccc1	DT40 TDP1 CPT inconclusive, HT1080 IDH1KD tx inconclusive, TDP1 cell noCPT 2.9µM
CCCCn1c(=O)nc2n(-c3ccccc3)c3ccccc3cc-2c1=O	DT40 TDP1 CPT inconclusive, TDP1 cell noCPT inconclusive
c1ccc(CN(Cc2ccccc2)C(c2ccnc3ccccc23)c2nnnn2-c2ccc3c(c2)OCCO3)cc1 (stereo not drawn)	DT40 TDP1 CPT inconclusive, TDP1 cell noCPT 23µM (no result: TGFb inhibitor, HepG2 viability)
CC(C)NC(=O)CSc1nccc(-c2cccs2)n1	none
O=c1[nH]cnc2scc(-c3ccccc3)c12	none
N#Cc1ccc(Oc2ccc(S(=O)(=O)N3CCOCC3)cn2)cc1	none
Cc1cc(NC(=O)CN2C(=O)N(C)C3(CCCCC3)C2=O)ccc1Br	none
Nc1nc(-c2ccco2)nn1C(=O)c1ccc([N+](=O)[O-])cc1	HT1080NT lethal inconclusive
CCN(CC)c1ccc(NC(=O)Cn2ncc3c(C)n(Cc4ccccc4F)c(C)c3c2=O)c(C)c1	DT40 TDP1 CPT inconclusive, TDP1 cell noCPT 21µM
COC(=O)c1n[nH]n(-c2ccccc2)c1=O	none (no result: HT1080 IDH1KD tx, HT1080NT lethal)
O=C1C(Cc2ccc(F)cc2)SC(=Nc2ccccc2)N1c1ccccc1 (stereo not drawn)	DT40 TDP1 CPT inconclusive, TDP1 cell noCPT 23.1µM
